Rows were chosen to be rich in hits. Some 3.5% of all compounds tested hit in one or more screens of this group.
MITF inh: inhibitors of human MITF | AlphaScreen MITF homodimerization, bead proximity signal | inhibition, % at 2.6 µM | 0.91% of 650,000 active | AID 1259374; in the data active = inhibition above about 50%
Target sequence (O75030 whole entry, looked up): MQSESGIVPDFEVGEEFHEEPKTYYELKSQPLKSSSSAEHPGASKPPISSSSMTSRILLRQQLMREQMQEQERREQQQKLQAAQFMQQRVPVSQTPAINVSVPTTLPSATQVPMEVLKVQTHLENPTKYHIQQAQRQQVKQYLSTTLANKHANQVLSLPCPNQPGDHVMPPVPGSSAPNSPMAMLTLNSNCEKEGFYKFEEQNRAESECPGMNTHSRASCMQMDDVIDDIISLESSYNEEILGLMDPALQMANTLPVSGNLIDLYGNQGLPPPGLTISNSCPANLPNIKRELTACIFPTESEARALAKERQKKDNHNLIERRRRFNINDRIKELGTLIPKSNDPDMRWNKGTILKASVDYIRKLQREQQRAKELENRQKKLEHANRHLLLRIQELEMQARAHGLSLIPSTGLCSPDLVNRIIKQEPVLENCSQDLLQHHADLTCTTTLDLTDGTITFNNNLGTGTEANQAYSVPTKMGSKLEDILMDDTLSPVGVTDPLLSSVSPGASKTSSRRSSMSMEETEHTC
FBW7 act: activators of human E3 ligase FBW7; Q969H0; AlphaScreen FBW7–phospho-cyclin E peptide binding, activator screen; normalized activity (activation), % at 26.1 µM; 0.13% of 650,000 active; in the data active = normalized activity above about 1.9%;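 also: purified mutant Fbw7 with reduced substrate affinity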
TEAD-YAP inh: TEAD-YAP interaction inhibition | HEK-TIYL cells, TEAD-Gal4/YAP UAS-luciferase luminescence | inhibition, % at 9.12 µM | 1.4% of 640,000 active; in the data active = inhibition above about 32%
GPR151 ag: activates the human receptor GPR151; PathHunter beta-arrestin GPR151 cells, luminescence; Q8TDV0; activation, % at 11.2 µM; 1% of 650,000 active; in the data active = activation above about 4.9%
MITF inh conf: confirmation of human MITF inhibitors | AlphaScreen MITF homodimerization, biotin/His-MITF beads | shares compounds with MITF inh | AID 1259372 | 16% of 4,700 active | inhibition, % at 2.6 µM;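 active = inhibition above a cutoff derived from the DMSO control wells, cut at about 28% in these data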;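 also: inhibitors lower the bead chemiluminescence by keeping MITF from dimerizing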
AlphaScreen intf2: optically interferes with AlphaScreen signal; shares compounds with MITF inh; LysRS AlphaScreen counterscreen, signal interference, triplicate; inhibition, % at 2.6 µM; 7.6% of 4,700 active; AID 1259376;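 active = inhibition above a cutoff derived from the DMSO control wells, cut at about 30% in these data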
A number is an active result; i = inactive; nt = no result given.

SMILES	MITF inh	FBW7 act	TEAD-YAP inh	GPR151 ag	MITF inh conf	AlphaScreen intf2
COc1ccc(C2N3CC4(C)CN2CC(C)(C3)C4=O)cc1O (configuration not stated)	i	i	i	i	nt	nt
O=[N+]([O-])c1ccc(S(=O)(=O)N2CCN(C3CCCC3)CC2)cc1	53	i	i	i	i	i
O=C(N/N=C/C=C\c1ccco1)c1ccccn1	101	i	i	i	94	69
COc1ccc(CN2CCN(C3CCC(c4ccccc4)CC3)CC2)c(OC)c1OC (configuration not stated)	52.9	i	i	i	i	i
CCc1nc2ccccc2c(NC(=O)CN2CCCC2)c1C	64.8	i	i	i	i	i
CN(C)CCOc1ccc2ccccc2c1	75.9	i	i	i	i	i
O=S(=O)(Sc1nc2ccccc2[nH]1)c1nc2ccccc2[nH]1	i	i	i	i	nt	nt
O=S(=O)(Cc1ccc(Cl)cc1)NCCN1CCOCC1	72	i	i	i	i	i
COc1ccc(CN2CCN(S(C)(=O)=O)CC2)cc1	57	i	i	i	i	i
O=C(CSCc1cccc(Br)c1)Nc1ccc2ccccc2c1	i	i	i	i	nt	nt
CCOC(=O)c1c(NC(=O)c2cn(-c3ccccc3)nc2C23CC4CC(CC(C4)C2)C3)sc2c1CCCC2	i	i	i	i	nt	nt
OCCN1CCN(Cc2ccc(O)cc2)CC1	86	i	i	i	i	i
CC(=O)Nc1cc(-c2nc3ccccc3s2)ccc1C	i	i	i	i	nt	nt
O=C(CCN1CCc2ccccc2C1)c1ccc(Cl)cc1	i	i	i	i	nt	nt
CC[C@H](C)[C@@H]1NC(=O)[C@H]2CN(C(=O)c3ccc(-c4ccccc4)cc3)CCN2C1=O	i	i	i	i	nt	nt
O=C(Cc1ccccc1)Nc1ccccc1C(=O)NCc1ccccc1	i	i	i	i	nt	nt
CC(NCCN1CCOCC1)C(=O)Nc1ccccc1 (configuration not stated)	97.9	i	i	i	i	i
Cc1cccc(C)c1NC(=O)C(=O)NCCc1ccccc1	i	i	i	i	nt	nt
Cc1ccc(Nc2nc(-c3ccccn3)cs2)c(C)c1	51	i	57	i	i	39
Cc1cc(S(=O)(=O)N2CCCCCC2)ccc1-n1cnnn1	i	i	i	i	nt	nt
O=C(CN1CCSCC1)N/N=C/c1cccnc1	51	i	i	i	i	i
CCOc1cccc2c1OC(c1ccc(OC)cc1)N1N=C(c3ccc(C)o3)CC21 (configuration not stated)	i	i	i	i	nt	nt
CCOC(=O)N1CCN(C(=S)Nc2cc(Cl)ccc2OC)CC1	i	i	i	i	nt	nt
Cc1ccc(NC(=O)CN(C)c2nnc(N3CCCC3=O)s2)cc1C	i	i	i	i	nt	nt
CCC(C)c1ccccc1OCCNC(C)C (configuration not stated)	85	i	i	i	i	i
SMILES	MITF inh	FBW7 act	TEAD-YAP inh	GPR151 ag	MITF inh conf	AlphaScreen intf2
CC[C@H](C)[C@@H]1NC(=O)[C@H]2CN(C(=O)Oc3ccc(F)cc3)CCN2C1=O	i	i	i	i	nt	nt
COc1ccccc1CN(Cc1cc2ccc(C)cc2n2nnnc12)C(C)=O	i	i	i	i	nt	nt
CN(C)CCN(Cc1ccccc1)Cc1ccc([N+](=O)[O-])cc1	66	i	i	i	i	i
C/C=C/c1ccc(OCCN(C)C)c(OC)c1	73	i	i	i	i	i
FC(F)(F)c1cccc(CNc2cc(-c3csc4ccccc34)ncn2)c1	62	i	i	i	i	i
CCc1ccc(OCC(=O)Nc2cc(C)ccn2)cc1	51	i	i	i	i	i
Cc1ccc(/C=C2\C(=O)Nc3ccc(C)cc32)cc1	i	i	i	i	nt	nt
CCOc1ccc(S(=O)(=O)Nc2ccccc2CC)cc1	i	i	i	i	nt	nt
CCOc1ccc(CN(C)CCN(C)C)cc1	85	i	i	i	i	i
c1cc(-c2cc(NCCCn3ccnc3)nc(-c3ccncc3)n2)ccn1	72	i	i	i	34	42
COCCCNC(=O)c1cc2sccc2n1C	i	i	i	i	nt	nt
CC1CCCCN1C(=O)COc1ccc(S(=O)(=O)N2CCCC2)cc1[N+](=O)[O-] (configuration not stated)	i	i	i	i	nt	nt
Cc1ccc(/C=c2\sc3ncnn3c2=O)o1	61.2	i	i	i	i	i
Cc1c(C(=O)O)[nH]c2c1C(=O)CC(c1ccccc1)C2 (configuration not stated)	i	i	i	i	nt	nt
CCN1CCN(CC(=O)NCc2ccco2)CC1	80.0	i	i	i	i	i
CC(C)CC(=O)N1CCN(Cc2ccccc2[N+](=O)[O-])CC1	56	i	i	i	i	i
CCCCC(=O)NC(c1ccc(N(CC)CC)cc1)c1ccc2cccnc2c1O (configuration not stated)	i	i	i	i	nt	nt
Clc1ccc(CN2CCN(Cc3ccccn3)CC2)cc1	63	i	i	i	i	i
O=C(Nc1ccccc1[N+](=O)[O-])c1cc(-c2ccccc2)nc2c(Cl)cccc12	i	i	i	i	nt	nt
O=C(CC(O)(C(F)(F)F)C(F)(F)F)Nc1ccccc1I	i	i	i	i	nt	nt
CC(C)n1cnc2c(NC3CC3)nc(Nc3ccccn3)nc21	i	i	i	i	nt	nt
CCCOc1ccccc1C(=O)Nc1nnc(SCC)s1	67	i	i	i	i	i
O=C(Nc1cccc([N+](=O)[O-])c1)[C@H]1CC=CC[C@H]1C(=O)O	i	i	i	i	nt	nt
CCCCNCCOCCOc1ccc(Br)cc1C	72	i	i	i	i	i
COC(=O)C1=C(C)Nc2nnnn2C1c1ccc(SC)cc1 (configuration not stated)	i	i	i	i	nt	nt
SMILES	MITF inh	FBW7 act	TEAD-YAP inh	GPR151 ag	MITF inh conf	AlphaScreen intf2
COc1cccc(C2=NC(c3ccc(Br)cc3)NC(c3cc(Br)ccc3O)C2)c1 (configuration not stated)	i	i	i	i	nt	nt
COc1ccc(N(/C=C2\Sc3ccccc3C2=O)C(=O)c2ccco2)cc1	i	i	i	i	nt	nt
O=C(CC1S/C(=N\N=C2/CCCc3ccccc32)NC1=O)Nc1ccccc1 (configuration not stated)	i	i	i	i	nt	nt
Cc1ccc2nc3sc(C(=O)Nc4c(C)[nH]c(=O)[nH]c4=O)c(N)c3cc2c1	i	i	i	i	nt	nt
COc1ccc(CN2CCN(C(=O)c3cccnc3)CC2)cc1	52	i	i	i	i	i
COc1ccc(CN2CCN(Cc3ccc(SC)cc3)CC2)cc1OC	76	i	35	i	i	i
Cc1ccc2nc(N3CCC(NCCc4ccccc4F)CC3)nc(C)c2c1	73	i	i	i	i	i
CCOc1ccc(NC(=O)CNC(=O)c2ccccc2)cc1	i	i	i	i	nt	nt
O=C(c1ccccn1)N1CCN(c2ccc(-c3ccccn3)nn2)CC1	123	i	i	i	112	101
COc1ccc(S(=O)(=O)N2CCN(c3ccccc3F)CC2)cc1	i	i	i	i	nt	nt
